PubChem BioAssay (NCI)
The panel holds about 83,000 compounds, 20% with a hit somewhere; the sample as a whole holds those more often.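 Interpretation: 100, growth as untreated; towards 0, rising growth inhibition; 0, no net growth; 0 to -100, cell death. Compounds scoring below 10 were considered active.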 The source made the active and inactive calls.

How the values were obtained:
Assay in all cases: NCI-60 one-dose screen, 48 h (100 = growth as untreated, 0 = no growth, -100 = all killed)
Conditions in all cases: 10 µM
HCT-15 colon = system: HCT-15 colon
HT29 colon = system: HT29 colon
SNB-75 CNS = system: SNB-75 CNS
SNB-19 CNS = system: SNB-19 CNS
U251 CNS = system: U251 CNS
PC-3 prostate = system: PC-3 prostate
SK-MEL-5 melanoma = system: SK-MEL-5 melanoma
UACC-62 melanoma = system: UACC-62 melanoma
LOX IMVI melanoma = system: LOX IMVI melanoma
SK-MEL-28 melanoma = system: SK-MEL-28 melanoma
SK-MEL-2 melanoma = system: SK-MEL-2 melanoma
SN12C renal = system: SN12C renal
UO-31 renal = system: UO-31 renal
TK-10 renal = system: TK-10 renal
ACHN renal = system: ACHN renal
CAKI-1 renal = system: CAKI-1 renal
A498 renal = system: A498 renal
MOLT-4 leukemia = system: MOLT-4 leukemia
CCRF-CEM leukemia = system: CCRF-CEM leukemia

Measured: growth

COc1ccc(C2CC(c3ccc(-c4ccccc4)cc3)=NN2c2ccc(S(N)(=O)=O)cc2)cc1 (stereo not drawn)
inactive: HCT-15 colon 45.6% | HT29 colon 48.6% | SNB-75 CNS 81.7% | SNB-19 CNS 65.2% | U251 CNS 66.8% | PC-3 prostate 19.7% | SK-MEL-5 melanoma 85.5% | UACC-62 melanoma 71.1% | LOX IMVI melanoma 50.3% | SK-MEL-28 melanoma 85.4% | SK-MEL-2 melanoma 90.3% | SN12C renal 52.6% | UO-31 renal 50% | TK-10 renal 65.4% | ACHN renal 74.7% | CAKI-1 renal 45.2% | A498 renal 98% | MOLT-4 leukemia 54.8%

COC(=O)C1(C(=O)OC)C2C(=O)C3C(C21)C3(C(=O)OC(C)(C)C)C(=O)OC(C)(C)C (stereo not drawn)
inactive: HCT-15 colon 108% | HT29 colon 112% | SNB-75 CNS 88.5% | SNB-19 CNS 110% | U251 CNS 104% | PC-3 prostate 90.2% | SK-MEL-5 melanoma 100% | UACC-62 melanoma 112% | LOX IMVI melanoma 103% | SK-MEL-28 melanoma 107% | SK-MEL-2 melanoma 127% | SN12C renal 107% | UO-31 renal 85.4% | TK-10 renal 128% | ACHN renal 102% | CAKI-1 renal 90% | A498 renal 108% | MOLT-4 leukemia 105%

Nc1ccn([C@@H]2O[C@H](COP(=O)(O)O[C@@H]3C[C@H](n4cc(F)c(=O)[nH]c4=O)O[C@@H]3COP(=O)(O)O[C@@H]3C[C@H](n4cc(F)c(=O)[nH]c4=O)O[C@@H]3COP(=O)(O)O[C@@H]3C[C@H](n4cc(F)c(=O)[nH]c4=O)O[C@@H]3COP(=O)(O)O[C@@H]3C[C@H](n4cc(F)c(=O)[nH]c4=O)O[C@@H]3COP(=O)(O)O[C@@H]3C[C@H](n4cc(F)c(=O)[nH]c4=O)O[C@@H]3COP(=O)(O)O[C@@H]3C[C@H](n4cc(F)c(=O)[nH]c4=O)O[C@@H]3COP(=O)(O)O[C@@H]3C[C@H](n4cc(F)c(=O)[nH]c4=O)O[C@@H]3COP(=O)(O)O[C@@H]3C[C@H](n4cc(F)c(=O)[nH]c4=O)O[C@@H]3COP(=O)(O)O[C@@H]3C[C@H](n4cc(F)c(=O)[nH]c4=O)O[C@@H]3COP(=O)(O)O[C@@H]3C[C@H](n4cc(F)c(=O)[nH]c4=O)O[C@@H]3COP(=O)(O)OCCOCCOCCOCCOCCOCCO)[C@H](O)C2O)c(=O)n1 (stereo partly drawn)
active: SK-MEL-5 melanoma 2.12%
inactive: HCT-15 colon 44.6% | HT29 colon 47.1% | SNB-75 CNS 86.3% | SNB-19 CNS 56.6% | U251 CNS 30.3% | PC-3 prostate 56.1% | UACC-62 melanoma 25.6% | LOX IMVI melanoma 25.2% | SK-MEL-28 melanoma 52.3% | SK-MEL-2 melanoma 60.2% | UO-31 renal 13.5% | TK-10 renal 56.3% | ACHN renal 11.7% | CAKI-1 renal 26.7% | A498 renal 46.5% | CCRF-CEM leukemia 21.4% | MOLT-4 leukemia 26.8%

COc1cccc(C(=O)NNc2nc(N3CCOCC3)nc(N3CCN(C(c4ccccc4)c4ccccc4)CC3)n2)c1
inactive: HCT-15 colon 89.2% | HT29 colon 95% | SNB-75 CNS 71.5% | SNB-19 CNS 86.3% | U251 CNS 85.2% | PC-3 prostate 55.1% | SK-MEL-5 melanoma 53.3% | UACC-62 melanoma 65.8% | LOX IMVI melanoma 83.1% | SK-MEL-28 melanoma 93.4% | SK-MEL-2 melanoma 85.3% | SN12C renal 75.3% | UO-31 renal 39.7% | ACHN renal 76.3% | CAKI-1 renal 44.7% | A498 renal 51.3% | CCRF-CEM leukemia 85.1% | MOLT-4 leukemia 63.2%

COc1cc(-c2nc3ccccc3[nH]2)ccc1OCc1nnc(-c2ccc(Br)cc2)o1
inactive: HCT-15 colon 45.3% | HT29 colon 70.7% | SNB-75 CNS 104% | SNB-19 CNS 104% | U251 CNS 83.9% | PC-3 prostate 96.2% | SK-MEL-5 melanoma 75% | UACC-62 melanoma 92.7% | LOX IMVI melanoma 92.6% | SK-MEL-28 melanoma 93.2% | SK-MEL-2 melanoma 105% | SN12C renal 85.8% | UO-31 renal 79.5% | ACHN renal 98.6% | CAKI-1 renal 95.5% | A498 renal 79.6% | CCRF-CEM leukemia 67.9% | MOLT-4 leukemia 63.8%

Cc1ccc(/C=C2\CN(Cc3cn(CCNc4ccnc5cc(Cl)ccc45)nn3)C/C(=C\c3ccc(C)cc3)C2=O)cc1
inactive: SNB-75 CNS 18.1% | TK-10 renal 29.9%
active: HCT-15 colon -29.4% | HT29 colon -45.1% | SNB-19 CNS -29.8% | U251 CNS -73.7% | PC-3 prostate -32.4% | SK-MEL-5 melanoma -90.5% | UACC-62 melanoma -58.4% | LOX IMVI melanoma -82.9% | SK-MEL-28 melanoma -83.5% | SK-MEL-2 melanoma -27.5% | SN12C renal -63.4% | UO-31 renal -78.8% | ACHN renal -16.9% | CAKI-1 renal -13.6% | A498 renal -81.1% | MOLT-4 leukemia -10.4%

CC(C)(C)c1ccc(OCCCCCCN2CCNCC2)cc1
active: HCT-15 colon 6.25% | UACC-62 melanoma -32.2% | LOX IMVI melanoma -16.7%
inactive: HT29 colon 25% | SNB-75 CNS 53.7% | SNB-19 CNS 66.2% | U251 CNS 30.7% | PC-3 prostate 39.6% | SK-MEL-5 melanoma 50.4% | SK-MEL-28 melanoma 59.1% | SK-MEL-2 melanoma 82% | UO-31 renal 72.8% | TK-10 renal 90.8% | ACHN renal 70.6% | CAKI-1 renal 75.9% | A498 renal 86.1% | CCRF-CEM leukemia 12% | MOLT-4 leukemia 31.3%

O=C(Cn1ccc(=O)[nH]c1=O)c1ccc([N+](=O)[O-])o1
inactive: HCT-15 colon 94.7% | HT29 colon 101% | SNB-75 CNS 103% | SNB-19 CNS 120% | U251 CNS 95.2% | PC-3 prostate 85.8% | SK-MEL-5 melanoma 90.7% | UACC-62 melanoma 87% | LOX IMVI melanoma 80% | SK-MEL-28 melanoma 95.3% | SK-MEL-2 melanoma 101% | SN12C renal 108% | UO-31 renal 109% | TK-10 renal 63.3% | ACHN renal 110% | CAKI-1 renal 105% | A498 renal 115% | MOLT-4 leukemia 106%

CC(C)OP(=O)(O)c1ncc(-c2ccc(C(F)(F)F)cc2)c(NC2CCCCCC2)n1
inactive: HCT-15 colon 95.4% | HT29 colon 47.5% | SNB-75 CNS 73% | SNB-19 CNS 71.3% | U251 CNS 30.4% | PC-3 prostate 24.2% | SK-MEL-5 melanoma 43% | UACC-62 melanoma 31.6% | LOX IMVI melanoma 64.6% | SK-MEL-28 melanoma 51.4% | SK-MEL-2 melanoma 65.4% | SN12C renal 54.4% | UO-31 renal 60.2% | ACHN renal 34.6% | CAKI-1 renal 87% | A498 renal 89.5% | CCRF-CEM leukemia 48.6% | MOLT-4 leukemia 80.4%

COc1ccc(C2C=C(c3ccc(Cl)c(Cl)c3)N=C3SC(C)=CN32)cc1OC (stereo not drawn)
inactive: HCT-15 colon 80.7% | HT29 colon 62.9% | SNB-75 CNS 83.4% | SNB-19 CNS 79.4% | U251 CNS 69.2% | PC-3 prostate 35.6% | SK-MEL-5 melanoma 85.1% | UACC-62 melanoma 82.9% | LOX IMVI melanoma 56.2% | SK-MEL-28 melanoma 62.4% | SK-MEL-2 melanoma 79.2% | SN12C renal 70.6% | UO-31 renal 60.7% | TK-10 renal 74.1% | ACHN renal 68.3% | CAKI-1 renal 61.7% | A498 renal 105% | MOLT-4 leukemia 48.8%

CCNC(=S)NN
inactive: HCT-15 colon 86.1% | HT29 colon 56.2% | SNB-75 CNS 77% | SNB-19 CNS 97.2% | U251 CNS 87.2% | PC-3 prostate 60.7% | SK-MEL-5 melanoma 102% | UACC-62 melanoma 99.2% | LOX IMVI melanoma 96.8% | SK-MEL-28 melanoma 107% | SK-MEL-2 melanoma 128% | SN12C renal 81.7% | UO-31 renal 68.4% | TK-10 renal 130% | ACHN renal 96.4% | CAKI-1 renal 90.1% | A498 renal 91.2% | MOLT-4 leukemia 73.3%

Nc1nc2c(nnn2C2CC(O)C(CO)O2)c(=O)[nH]1 (stereo not drawn)
inactive: HCT-15 colon 41.6% | HT29 colon 51.4% | SNB-75 CNS 61.8% | SNB-19 CNS 94.3% | U251 CNS 54.3% | PC-3 prostate 26.5% | SK-MEL-5 melanoma 87% | UACC-62 melanoma 25% | LOX IMVI melanoma 19.5% | SK-MEL-28 melanoma 87.5% | SK-MEL-2 melanoma 42.8% | SN12C renal 45.3% | UO-31 renal 30.9% | TK-10 renal 59.2% | ACHN renal 23.3% | CAKI-1 renal 32.4% | A498 renal 55.7% | MOLT-4 leukemia 30.4%

O=C(Nc1ccc(OS(=O)(=O)Cc2ccccc2)cc1)C12CC3CC(CC(C3)C1)C2
active: HT29 colon 9.75%
inactive: HCT-15 colon 56.8% | SNB-75 CNS 114% | SNB-19 CNS 91.4% | U251 CNS 67.7% | PC-3 prostate 55.6% | SK-MEL-5 melanoma 63.3% | UACC-62 melanoma 81.6% | LOX IMVI melanoma 68% | SK-MEL-28 melanoma 103% | SK-MEL-2 melanoma 102% | SN12C renal 88.3% | UO-31 renal 78.4% | ACHN renal 99.8% | CAKI-1 renal 84.2% | A498 renal 83.1% | CCRF-CEM leukemia 85.2% | MOLT-4 leukemia 41.5%

N=C(N)c1ccc(-c2ccc(-c3cccs3)s2)nc1
inactive: HCT-15 colon 12.2% | SNB-75 CNS 41.3% | SNB-19 CNS 87.8% | U251 CNS 28% | PC-3 prostate 43.7% | SK-MEL-5 melanoma 68.6% | UACC-62 melanoma 86.8% | LOX IMVI melanoma 10.5% | SK-MEL-28 melanoma 83.7% | SK-MEL-2 melanoma 97.8% | SN12C renal 60.9% | TK-10 renal 47.3% | ACHN renal 56.7% | CAKI-1 renal 34.2% | MOLT-4 leukemia 17.3%
active: HT29 colon -20.1% | UO-31 renal 2.6% | A498 renal -25.6%

CCCCCCCC/C=C/CCCCCCCCC1=NCCN1CCO
active: LOX IMVI melanoma -7.51%
inactive: HCT-15 colon 59.2% | HT29 colon 19.7% | SNB-75 CNS 57.3% | SNB-19 CNS 92.8% | U251 CNS 54.1% | PC-3 prostate 46.2% | SK-MEL-5 melanoma 85.6% | UACC-62 melanoma 90.5% | SK-MEL-28 melanoma 90.5% | SK-MEL-2 melanoma 95.1% | SN12C renal 64.1% | UO-31 renal 38.5% | TK-10 renal 124% | ACHN renal 58.7% | CAKI-1 renal 80.5% | A498 renal 84.7% | MOLT-4 leukemia 34.3%

COc1cc(-c2nc3cc(Cl)c(Cl)cc3[nH]2)ccc1OCC(=O)NN
inactive: HCT-15 colon 65.2% | HT29 colon 98% | SNB-75 CNS 106% | SNB-19 CNS 93% | U251 CNS 91.2% | PC-3 prostate 73.8% | SK-MEL-5 melanoma 91% | UACC-62 melanoma 27.5% | LOX IMVI melanoma 28.5% | SK-MEL-28 melanoma 96.4% | SK-MEL-2 melanoma 95.9% | SN12C renal 78.7% | UO-31 renal 71.1% | TK-10 renal 126% | ACHN renal 72.6% | CAKI-1 renal 41% | A498 renal 83.1% | MOLT-4 leukemia 67.8%
